PubChem BioAssay AID1159580 (chemical genetic matrix, 2015)
Hit rate of the full screen: of about 5,500 compounds, about 2,000 (36%) were called active. Another 18% or so got no clear call; they are omitted. Rule as the data show it: active = normalized growth mostly below about 0.91 (no sharp cut-off); inconclusive = no clear call, values can overlap the other calls; inactive = mostly above about 0.92. Some of the results follow.

Test: chemical genetic growth profiling, strain panel (AID 1159580);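 also: tested at 20 µM; growth read once vehicle control cultures reached saturation at 30 °C; 1 = growth at the plate median or of vehicle wells; lower values mean less growth of the strain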
Conditions: S. cerevisiae deletion strains, growth OD

Measured: normalized growth

CC(=O)OC[C@H]1O[C@@H](Oc2cc(OC(C)=O)c3c(=O)cc(-c4ccc(OC(C)=O)cc4)oc3c2)[C@H](OC(C)=O)[C@@H](OC(C)=O)[C@@H]1OC(C)=O
inactive: locus YAL021C, strain ccr4, hits give low values 1.04 | locus YAL026C, strain drs2, hits give low values 1 | locus YAL030W, strain snc1, hits give low values 1.01 | locus YBL061C, strain skt5, hits give low values 0.981 | locus YBR009C, strain hhf1, hits give low values 0.998 | locus YBR023C, strain chs3, hits give low values 0.999 | locus YBR171W, strain sec66, hits give low values 0.981 | locus YBR231C, strain swc5, hits give low values 0.955 | locus YBR279W, strain paf1, hits give low values 0.997 | locus YCL011C, strain gbp2, hits give low values 1 | locus YCL016C, strain dcc1, hits give low values 1.06 | locus YCL069W, strain vba3, hits give low values 0.979 | locus YCR088W, strain abp1, hits give low values 0.989 | locus YDL005C, strain med2, hits give low values 0.977 | locus YDL040C, strain nat1, hits give low values 1.02 | locus YDR001C, strain nth1, hits give low values 1 | locus YDR069C, strain doa4, hits give low values 0.953 | locus YDR137W, strain rgp1, hits give low values 1.09 | locus YDR159W, strain sac3, hits give low values 0.963 | locus YDR195W, strain ref2 0.936 | locus YDR297W, strain sur2, hits give low values 0.988 | locus YDR334W, strain swr1, hits give low values 0.979 | locus YDR335W, strain msn5, hits give low values 0.989 | locus YDR392W, strain spt3, hits give low values 0.966 | locus YEL003W, strain gim4, hits give low values 0.979 | locus YEL037C, strain rad23, hits give low values 0.986 | locus YEL061C, strain CIN8 (second series), hits give low values 0.999 | locus YER015W, strain faa2, hits give low values 1 | locus YER016W, strain bim1, hits give low values 1.02 | locus YER111C, strain swi4, hits give low values 1.03 | locus YER155C, strain BEM2 (second series), hits give low values 0.985 | locus YFR010W, strain ubp6, hits give low values 0.975 | locus YGL167C, strain pmr1, hits give low values 0.992 | locus YGL173C, strain kem1, hits give low values 0.973 | locus YGL227W, strain vid30, hits give low values 0.995 | locus YGL240W, strain doc1, hits give low values 0.983 | locus YGL253W, strain hxk2, hits give low values 0.968 | locus YHR013C, strain ard1, hits give low values 1.01 | locus YHR027C, strain rpn1, hits give low values 1.01 | locus YHR142W, strain chs7, hits give low values 1.02 | locus YJL092W, strain hpr5, hits give low values 0.995 | locus YJL095W, strain BCK1 (second series), hits give low values 1.04 | locus YJL115W, strain asf1, hits give low values 0.98 | locus YJL129C, strain trk1, hits give low values 0.984 | locus YJL154C, strain vps35, hits give low values 0.98 | locus YJL164C, strain tpk1, hits give low values 1.02 | locus YJL166W, strain qcr8, hits give low values 0.989 | locus YJL187C, strain SWE1, hits give low values 1 | locus YKL160W, strain elf1, hits give low values 1.02 | locus YKR026C, strain gcn3, hits give low values 0.977 | locus YKR091W, strain srl3, hits give low values 0.999 | locus YLL001W, strain dnm1, hits give low values 0.947 | locus YLL026W, hits give low values 0.99 | locus YLL041C, strain sdh2, hits give low values 0.991 | locus YLR027C, strain aat2, hits give low values 0.981 | locus YLR221C, strain rsa3, hits give low values 0.971 | locus YLR258W, strain gsy2, hits give low values 1.01 | locus YLR262C, strain YPT6 (second series), hits give low values 0.998 | locus YLR320W, strain mms22, hits give low values 0.993 | locus YLR342W, strain FKS1, hits give low values 0.985 | locus YLR357W, strain rsc2, hits give low values 0.967 | locus YLR370C, strain arc18, hits give low values 0.981 | locus YLR384C, strain iki3, hits give low values 0.965 | locus YML120C, strain ndi1, hits give low values 0.998 | locus YMR058W, strain fet3, hits give low values 0.994 | locus YMR125W, strain sto1, hits give low values 1 | locus YMR129W, hits give low values 0.987 | locus YMR205C, strain PFK2, hits give low values 1.01 | locus YMR231W, strain pep5, hits give low values 0.969 | locus YNL071W, strain lat1, hits give low values 0.998 | locus YNL209W, strain ssb2, hits give low values 1 | locus YNL248C, strain rpa49, hits give low values 0.961 | locus YNL322C, strain KRE1 (second series), hits give low values 1.01 | locus YNR049C, strain mso1, hits give low values 0.989 | locus YOR001W, strain rrp6, hits give low values 0.953 | locus YOR070C, strain gyp1, hits give low values 1.06 | locus YOR080W, strain dia2, hits give low values 0.98 | locus YOR083W, strain WHI5, hits give low values 1.03 | locus YOR106W, strain vam3, hits give low values 1.01 | locus YOR265W, strain rbl2, hits give low values 0.992 | locus YOR270C, strain vph1, hits give low values 0.958 | locus YOR290C, strain snf2, hits give low values 1.12 | locus YPL051W, strain arl3, hits give low values 0.981 | locus YPL078C, strain atp4, hits give low values 1.03 | locus YPL106C, strain sse1, hits give low values 1.01 | locus YPL240C, strain hsp82, hits give low values 0.989
